The whole screen tested about 310,000 compounds, of which about 14,000 (4.5%) showed an effect of 50% or more. The effect is printed as a negative number. The sample holds strong results, similar compounds and a random draw of the others, so the mix is not that of the screen.
Each molecule was assayed against human ether-à-go-go-related gene (hERG) potassium channel (human, UniProt Q12809) (assay: primary screen, population patch clamp on CHO cells stably expressing hERG; higher = less effect of the substance).
Sequence of human ether-à-go-go-related gene (hERG) potassium channel (Q12809 whole entry, looked up): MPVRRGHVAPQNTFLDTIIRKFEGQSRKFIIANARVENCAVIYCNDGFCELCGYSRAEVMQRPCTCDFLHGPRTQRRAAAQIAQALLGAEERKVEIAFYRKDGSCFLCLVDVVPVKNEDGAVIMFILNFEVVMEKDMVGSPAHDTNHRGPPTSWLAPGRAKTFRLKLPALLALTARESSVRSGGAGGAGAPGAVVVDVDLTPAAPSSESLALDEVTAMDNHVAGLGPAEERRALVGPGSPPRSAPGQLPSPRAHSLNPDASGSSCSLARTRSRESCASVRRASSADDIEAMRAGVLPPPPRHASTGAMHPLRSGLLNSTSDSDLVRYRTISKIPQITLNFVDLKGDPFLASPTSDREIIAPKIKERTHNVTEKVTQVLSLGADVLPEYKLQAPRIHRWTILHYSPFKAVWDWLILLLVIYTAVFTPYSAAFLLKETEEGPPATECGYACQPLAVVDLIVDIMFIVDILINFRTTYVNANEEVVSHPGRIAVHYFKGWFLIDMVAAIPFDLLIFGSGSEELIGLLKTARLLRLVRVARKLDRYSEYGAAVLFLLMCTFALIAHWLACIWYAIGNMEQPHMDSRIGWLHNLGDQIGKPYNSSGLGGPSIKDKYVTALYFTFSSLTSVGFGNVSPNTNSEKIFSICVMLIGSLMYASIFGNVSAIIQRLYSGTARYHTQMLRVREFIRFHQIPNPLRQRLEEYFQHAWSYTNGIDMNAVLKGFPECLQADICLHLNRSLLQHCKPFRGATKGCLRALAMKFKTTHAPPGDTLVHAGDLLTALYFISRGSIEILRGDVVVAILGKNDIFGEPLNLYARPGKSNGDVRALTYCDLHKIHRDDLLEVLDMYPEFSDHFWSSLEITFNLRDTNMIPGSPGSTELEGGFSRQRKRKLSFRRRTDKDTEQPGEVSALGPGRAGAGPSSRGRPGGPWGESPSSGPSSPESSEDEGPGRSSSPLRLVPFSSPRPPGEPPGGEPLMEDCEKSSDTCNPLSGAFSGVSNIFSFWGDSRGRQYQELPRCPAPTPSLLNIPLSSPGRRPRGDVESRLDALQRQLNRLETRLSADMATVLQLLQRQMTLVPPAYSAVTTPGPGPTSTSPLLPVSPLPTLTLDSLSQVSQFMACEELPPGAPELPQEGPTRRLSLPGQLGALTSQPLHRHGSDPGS
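Also: peak tail current of the secondary pulse compared with the same well before compound.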

| Structure (SMILES) | hERG current change (%, negative = inhibition) at 10uM [%] |
| --- | --- |
| CCN(CC(=O)NCc1cccs1)C(=O)c1ccc(S(=O)(=O)N(CC)c2ccccc2)cc1 | -61.4 |
| CCc1cccc(OCCCCN(CC)CC)c1 | -37.9 |
| Cc1cc(C)n(CCNC(=O)c2cc(COc3ccc4ncccc4c3)on2)n1 | -3.15 |
| Brc1cccc(-c2nnc3sc(CN4CCCCC4)cn23)c1 | -11 |
| CCCCC1=CC2=CC(=O)C(C)(OC(=O)CC)C(=O)C2=CN1c1ccccc1 (stereo not shown) | 1.5 |
| COc1ccc(OC)c(S(=O)(=O)N/N=C(/C)c2c[nH]c3ccccc23)c1 | 14.1 |
| Cc1cc(Cl)c(OCCCn2cncn2)c(Br)c1 | -14.1 |
| CC(C)C[C@H]1CN=C(Nc2ccccc2)N1CC1CCC(C)CC1 (stereo partly shown) | -50.3 |
| O=C(c1ccco1)N1CCN(C(=O)c2ccc(-c3ccc(Cl)cc3)o2)CC1 | -78.8 |
| CC(C(=O)c1ccc(-c2ccccc2)cc1)[n+]1ccccc1.[Br-] (stereo not shown) | 2.72 |
| CN1CCc2c(sc(NC(=O)C3CCN(S(=O)(=O)c4cccs4)CC3)c2C(N)=O)C1.Cl | -30.8 |
| NC(=O)CN1CCN(CCN2C(=O)c3cccc4cccc(c34)C2=O)CC1 | -5.61 |
| COc1ccc(/C=N/Nc2nnc(C)n2N)cc1OC(C)=O.Cl | 14.3 |
| CCN(CC)C(=S)Nc1ccc2nc3n(c(=O)c2c1)CCCCC3 | -21.8 |
| O=C(C(c1ccccc1)c1ccccc1)N1CCN(CCN2C(=O)c3cccc4cccc(c34)C2=O)CC1 | -4.74 |
| COc1cc2[nH]c3ccccc3c2cc1C | 2.45 |
| COC(=O)C(Cc1ccccc1)NC(=O)c1cc(=O)[nH]c2ccccc12 (stereo not shown) | 17.6 |
| CCOc1ccc(-c2cc(C(=O)NCCCn3ccnc3)c3ccccc3n2)cc1 | -16 |
| C=CC[n+]1c(/C=C2\C=Cc3cc(C)ccc3N2CC)ccc2ccccc21.[Br-] | -83.5 |
| O=C1CC(c2ccco2)Cc2nc(N3CCc4ccccc4C3)ncc21 (stereo not shown) | -20.7 |
| Fc1ccc(N2CCN(C3=Nc4cccc5cccc3c45)CC2)cc1 | -77 |
| CSCC(=O)NC1CCCc2c1cnn2-c1cc(F)cc(F)c1 (stereo not shown) | -12.6 |
| CN1CCN(Cc2nc3ccccc3c(=O)n2Cc2nc(-c3ccccc3F)cs2)CC1 | -71 |

| Structure (SMILES) | hERG current change (%, negative = inhibition) at 10uM [%] |
| --- | --- |
| O=C(C[n+]1cccc(CO)c1)Nc1nc2ccccc2s1.[Cl-] | -9.18 |
| O=C(Nc1cccc(Cl)c1)OCc1cn(-c2ccc(Cl)cc2)nn1 | 1.69 |
| CCOC(=O)c1nnn2c1nc(N1CCN(C)CC1)c1ccccc12 | -4.25 |
| Clc1ccc2[nH]c3c(NCCN4CCOCC4)ncnc3c2c1 | -61.8 |
| Cc1ccc(-n2c(SCC(=O)O)nc3c(sc(=S)n3-c3ccc(C)c(C)c3)c2=O)cc1 | 14 |
| O=C(c1ccc2ccccc2c1)N1CCN(c2ccc(C(F)(F)F)cn2)CC1 | -2 |
| O=C(COC(=O)Cc1cccs1)Nc1cccc(S(=O)(=O)N2CCOCC2)c1 | 0.0981 |
| C=C(C)Cn1c(SCCCO)nc2c1c(=O)[nH]c(=O)n2C | -4.83 |
| COC(=O)c1ccc(CN2CCCC(CO)(Cc3ccccc3F)C2)cc1 (stereo not shown) | -32.7 |
| COCCN1Cc2cccc(C(=O)Nc3cccnc3)c2C1=O | -32.6 |
| Cc1ccc(C(=O)Nc2cccc(C(F)(F)F)c2)cc1Nc1ccccn1 | -67.4 |
| COc1ccc(N2CCN(c3nc(Nc4ccc(C)c(F)c4)nc(N4CCCC4)n3)CC2)cc1 | 8.35 |
| O=C1Nc2cc(C(=O)NCCCN3CCCC3)ccc2S/C1=C/c1ccccc1F | -69.5 |
| Cc1cc(Br)ccc1OCCCCNC(C)(C)C.O=C(O)C(=O)O | -53.9 |
| Cn1c(N2CCOCC2)nc2c1c(=O)n(Cc1ccc(Cl)cc1)c(=O)n2C | -54.5 |
| Brc1cccc(-c2nnc3sc(CNC4CCCC4)cn23)c1 | -16.2 |
| O=C(NCc1ccco1)c1ccc(S(=O)(=O)c2cccc(S(=O)(=O)N3CCOCC3)c2)cc1 | 2.58 |
| Cc1ccc(OCCCC(=O)NCc2ccco2)c(C)c1 | 0.0372 |
| CCCN(CCC)CCNC(=O)CCC(=O)Nc1ccc2nc(N3CCN(C)CC3)cc(C)c2c1 | 17.7 |
| Cc1ccc(S(=O)(=O)N2CCC(C(=O)OCc3c(C)noc3C)CC2)cc1C | -15.8 |
| c1ccc(Cn2c(NCc3ccccn3)nc3ccccc32)cc1 | -39 |
| [N-]=C=C1C(=S)NC(=O)[C@H]([n+]2ccccc2)[C@H]1c1ccc(Cl)cc1 | 15.9 |
| Cc1ccc(S(=O)(=O)NC(CCc2ccccc2)CC(=O)C(C)(C)C)cc1 (stereo not shown) | -0.463 |

| Structure (SMILES) | hERG current change (%, negative = inhibition) at 10uM [%] |
| --- | --- |
| Cc1cccc(C)c1NC(=O)C(NC=O)c1ccccc1 (stereo not shown) | -64.1 |
| CCOc1ccc(CN2CCCC(CO)(Cc3ccc(F)cc3)C2)cc1 (stereo not shown) | -62 |
| COc1ccc(C(=O)NCc2ncccc2C)cc1OC1CCN(C(C)=O)CC1 | 9.32 |
| COc1ccc(C(=O)CNc2ccccc2Br)cc1 | 18.8 |
| CCOc1ccc2oc(=O)cc(CN3CCN(C(=O)c4ccco4)CC3)c2c1 | -69.4 |
| CC(=O)Nc1ccc(NC(=O)c2ccc(-c3ccc([N+](=O)[O-])cc3)o2)cc1 | -14.5 |
| CCN(CC)CCCNC(=O)c1cn(CC)c2ccc(S(=O)(=O)N3CCc4ccccc4C3)cc2c1=O | -52.9 |
| Cc1ccc(S(=O)(=O)NC(C)(C)CSc2ncccn2)cc1 | -4.42 |
| CCOC(=O)CNS(=O)(=O)CCN1C(=O)c2ccccc2C1=O | 1.65 |
| COc1ccc(Nc2cc(C)nc3c(C)cccc23)cc1OC | -21.3 |
| CC(=O)N1N=C(c2cccs2)CC1c1ccc(C)o1 (stereo not shown) | 7.07 |
| CCCCN(C)CCCNC(=O)c1cn(CC)c2ccc(S(=O)(=O)N3CCOCC3)cc2c1=O | 10.3 |
| CCOC(=O)c1c(C)[nH]c(C)c1S(=O)(=O)N(C)CC(=O)NCc1cccc(C)c1 | -13.3 |
| O=C(CSc1ccc2nnc(-c3ccncc3)n2n1)Nc1ccc2c(c1)OCO2 | 7.8 |
| Cc1nn2c(C(F)(F)F)c3c(nc2c1-c1ccccc1)CCC3 | 19.1 |
| COc1ccc(C)cc1NC(=O)C1CCCCC1C(=O)O (stereo not shown) | 14.7 |
| COc1ccc(C(=O)N2CCN(Cc3ccc(OC)c(OC)c3)CC2)cc1.O=C(O)C(=O)O | 0.702 |
| Cc1ccc2nc(SCC(=O)Nc3cccc4ccccc34)nc(=O)n2c1 | -14 |
| Cc1ccc(C(=O)NCC(=O)OCc2nnc(-c3ccccc3)o2)cc1 | -31.6 |
| CCc1cccc(NC(=O)CCc2c(C)nn(-c3ccc(N4CCOCC4)nn3)c2C)c1 | -51.4 |
| CC(C)N1CCN(Cc2nc3c(s2)CCCC3)CC1CCO (stereo not shown) | 18.9 |
| CC(=O)NC(C)c1nc2ccccc2n1C(C)C (stereo not shown) | -10.2 |
| COc1ccc(C)cc1NC(=O)c1ccc2c(=O)n3c(nc2c1)CCCCC3 | -42.5 |

| Structure (SMILES) | hERG current change (%, negative = inhibition) at 10uM [%] |
| --- | --- |
| CC1(C)N=C(c2ccccc2)[C@@H]2C(c3ccc([N+](=O)[O-])cc3)N21 (stereo partly shown) | -31.6 |
| C=CCNC(=O)/C(=C\c1ccc([N+](=O)[O-])cc1)NC(C)=O | 2.33 |
| O=P(C(=Nc1ccc(Cl)cc1)N1CCOCC1)(N1CCOCC1)N1CCOCC1 | -17.6 |
| Cn1c(=O)n(C)c2cc(C(=O)c3ccccc3)ccc21 | -1.74 |
| COc1ccc2c(c1OC)C(=O)OC2C1c2c(cc3c(c2OC)OCO3)CCN1C.Cl.O (stereo not shown) | -13.7 |
| Cc1ccc(NC(=O)Nc2c(C)n(C)n(-c3ccccc3)c2=O)cc1C | 13.1 |
| O=[N+]([O-])c1ccc2sc(SCc3nc4ccccn4c3Br)nc2c1 | 20.2 |
| Cc1oc(-c2cccs2)nc1CN1CC[C@@](O)(c2ccccc2)[C@H]2CCCC[C@@H]21 | 11.8 |
| COc1ccc(/C=N/N2CCN(c3ccncc3S(=O)(=O)N3CCCCC3)CC2)cc1 | 10.3 |
| Cc1ccc(N2CC(C(=O)N3CCC4(CC3)CC(=O)c3ccccc3O4)CC2=O)cc1C (stereo not shown) | -71.3 |
| O=C(Nc1cnn(Cc2ccc(F)cc2)c1)c1cnccn1 | -3.09 |
| COc1ccc(NC(=O)c2ccc(S(=O)(=O)N3CCOCC3)o2)cc1 | 0.458 |
| COc1ccc(CCNC(=O)C2CC(c3ccc(C(F)(F)F)cc3)=NO2)cc1 (stereo not shown) | -6.74 |
| CCN(CC)C(=O)Cn1cc(S(=O)(=O)CC(=O)Nc2ccc3c(c2)OCCO3)c2ccccc21 | -9.47 |
| CCOc1ccccc1CN1CCN(Cc2ccc(C)o2)CC1CCO (stereo not shown) | -37.9 |
| COc1ccc(CN=C2NC(=O)CC(C(=O)Nc3cc(C)cc(C)c3)S2)cc1 (stereo not shown) | -18.4 |
| Cc1cc(C)c(OCCCCCNCCO)c(C)c1 | -5.77 |
| CCn1cc(CN2CCCC(C(=O)Nc3cccc(-c4cc5ccccc5[nH]4)c3)C2)c(C)n1 (stereo not shown) | -14.4 |
| Cc1ccccc1N1CCN(C2CCCN(C(=O)c3noc4c3CCCC4)C2)CC1 (stereo not shown) | -63.5 |
| Cc1c(C(=O)NCC(C)C)sc2nc(-c3ccc(F)cc3)cn12 | -5.46 |
| O=C(c1ccc(Br)o1)N1CCC(Cc2ccccc2)CC1 | -10.5 |
| CC(=C/C(=O)O)/C(=C/c1ccccc1)C(=O)O | 15.6 |
